Sampled rows, rich in hits. Any-hit rate of the full collection: about 1.7%.
Mtb hypoxia inh: Mtb hypoxia fluorescent reporter inhibition; M. tuberculosis hypoxia-regulated fluorescent reporter, fluorescence; 300,000 compounds, 0.1% hits; fluorescence inhibition, % (concentration not given with the values); AID 1159583; in the data active means fluorescence inhibition mostly above about 23%, no sharp cut-off; inactive means mostly below about 17%
BH1578 lux ind: inducers of Vibrio cholerae quorum light production without autoinducers. V. cholerae BH1578 lux reporter, luminescence, 6 h. activation, % at 18.7 µM. 350,000 compounds, 0.16% hits. AID 588436; in the data active means activation mostly above about 9.7%, no sharp cut-off
ugtP null kill: compounds lethal to S. aureus RN4220 ugtP deletion mutant | growth inhibition, % (no concentration beside the values) | 330,000 compounds, 0.54% hits | OD600 growth, 16 h; in the data active means growth inhibition above about 68%;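 further: plate controls were untreated wells for no effect and antibiotic for full effect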
CCHFV vOTU inh: blocks the CCHF virus ovarian tumor domain protease; CCHFV vOTU protease, Pep-AMC fluorescence; inhibition, % at 11.5 µM; 370,000 compounds, 0.55% hits; AID 651958; in the data active means inhibition above about 30%; further: 0% = vehicle wells with enzyme and 100% = no enzyme wells
Sa RN4220 lethal: S. aureus RN4220 growth inhibition; OD600, 16 h; inhibition, % (test concentration not listed); 330,000 compounds, 0.33% hits; in the data active means inhibition above about 85%;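 further: plate controls were untreated cells for no effect and reference antibiotic for full effect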
PfHsp40 yeast: rescue of PfHsp40-mediated yeast toxicity; growth rescue, % at 12.5 µM; S. cerevisiae expressing PfHsp40, growth rescue, ATP luminescence; 340,000 compounds, 0.68% hits; AID 504582; in the data active means growth rescue above about 28%, passing the limit was not always enough;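 further: yeast W303a lacking pdr1 and pdr3 grown in galactose medium; growth measured after three days at 30 °C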
* = called active by the depositor; i = inactive; . = not tested or not shown; + = active, no number.

SMILES | Mtb hypoxia inh | BH1578 lux ind | ugtP null kill | CCHFV vOTU inh | Sa RN4220 lethal | PfHsp40 yeast
CCCCn1c(SCC(=O)NCc2ccco2)nc2c1c(=O)n(C)c(=O)n2C | 11.4 | i | 3.2 | 0.7 | -4.2 | 44.5*
CC(C)=CCc1c2c(c3occ(-c4ccc(O)cc4)c(=O)c3c1O)C=CC(C)(C)O2 | . | -0.6 | 100.0* | 19.1 | 99.5* | 38.9*
CCCCc1c(-c2ccccc2OC)ncn1Cc1cc(F)cc(F)c1 | . | . | . | 12.8 | . | .
O=C(c1ccccc1)N1CCN(c2ccc([N+](=O)[O-])c(NCc3cccnc3)c2)CC1 | 8.4 | -0.9 | 11.8 | 12.1 | -1.1 | 0.4
Cc1ccc(C)c(Cn2nnc(C(=O)Nc3ccc4c(c3)OCCO4)c2N)c1 | 5.8 | i | 4.4 | 10.2 | 2.3 | 0.6
Cc1ccccc1C(=O)Nc1ccc(C(=O)NN=Cc2ccc(O)c(Br)c2)cc1 | 9.9 | . | -6.4 | . | -1.5 | .
Cc1ccc(S(=O)(=O)Nc2nc(-c3ccccc3)cs2)cc1 | 10.0 | 0.4 | 3.5 | 4.9 | 0.2 | 1.6
CCOc1ccc(NCc2ccccc2OCc2cccc(F)c2)cc1 | 13.4 | -0.2 | 92.1* | 8.9 | -0.9 | -0.2
Cc1c(Cl)ccc2c(C(O)CBr)cc(-c3ccccc3)nc12 (stereo not given) | 19.7 | -1.8 | 96.2* | 11.1 | 41.4 | 12.0
O=C(NNC(=S)Nc1cccc(C(F)(F)F)c1)c1ccc(Cl)cc1Cl | 11.6 | -0.2 | 25.1 | 2.7 | 47.5 | 35.7*
CCc1nc(NCCC(C)C)c(C#N)c2c1CCCC2 | 1.9 | -5.3 | 87.8* | 0.5 | 0.5 | -1.4
COC(=O)[C@]1(CC(C)C)NC(c2ccc(-c3ccc(F)cc3)cc2)C2C(=O)N(C)C(=O)C21 (stereo not given in full) | 8.0 | . | -3.0 | . | -4.9 | .
CN1CCN(c2ccc(S(=O)(=O)N3CCCCC3)cn2)CC1 | 15.3 | -12.5 | -4.9 | 9.3 | 5.0 | 0.3
Cc1ccc(C=NN2CCN(c3ccccc3)CC2)cc1 | 12.1 | . | -1.4 | . | 5.1 | .
O=Cc1cc(N=Nc2ccccc2Cl)ccc1O | 5.1 | -0.2 | 78.4 | 14.6 | 67.5 | 211.1*
CC(CC(=O)Nc1ccc(Cl)cc1Cl)=NNC(=O)c1cnccn1 | 6.8 | . | -0.2 | . | 5.5 | .
O=C(c1ccc(O)c(Br)c1)c1cc(Br)ccc1O | 2.2 | -5.0 | 84.4* | 10.2 | 76.8 | 7.9
Cc1nc2ccc(NC(=O)Cc3ccc4c(c3)OCCO4)cc2s1 | 5.8 | -0.3 | 7.0 | 2.0 | -0.1 | 769.4*
COc1ccccc1C=NNC(=O)c1cc2c(ccc3ccccc32)o1 | -2.7 | . | -4.0 | . | 2.6 | .
CCCCOc1ccc(CN=C(N)N)cc1Cl | 6.7 | 0.1 | 100.0* | -13.0 | 4.7 | 0.0
COc1ccc(C(=O)NC(=S)Nc2ccc(N3CCOCC3)cc2)cc1Cl | 17.6 | -0.7 | 98.8* | -0.2 | -3.1 | 8.3
CCN(CCNS(=O)(=O)c1ccc2[nH]c(=O)sc2c1)c1ccccc1 | 6.4 | -0.6 | 99.4* | -0.9 | -14.4 | -0.1
CCCCNC(=O)CN(c1cccc(F)c1)S(C)(=O)=O | . | -1.0 | 5.3 | 3.6 | 5.6 | 0.4
O=C(Oc1ccc(N(C(=O)c2ccncc2)S(=O)(=O)c2ccc(Cl)cc2)cc1)c1ccncc1 | 7.5 | -0.8 | 9.0 | 1.2 | 1.3 | 421.9*
O=C(CSc1ccccc1Cl)N1CCC(c2nc3ccccc3s2)CC1 | . | i | 97.2* | 11.5 | 95.9* | -0.9
SMILES | Mtb hypoxia inh | BH1578 lux ind | ugtP null kill | CCHFV vOTU inh | Sa RN4220 lethal | PfHsp40 yeast
COc1ccc(-c2cc(-c3ccccc3)n[nH]2)c(O)c1 | -17.7 | i | -13.8 | 4.5 | -4.9 | 80.3*
CC(C)(C)C(=O)C(Cl)C(=O)Nc1ccccc1 (stereo not given) | 0.9 | -0.5 | 30.0 | 7.6 | 37.6 | 275.3*
Cc1cccc(CCN2C(N(C)C)=NCC2CC(C)C)c1 (stereo not given) | 3.5 | . | -1.3 | . | 6.2 | .
CC=C(C)C(=O)OC1C(OC(C)=O)c2c(ccc3ccc(=O)oc23)OC1(C)C (stereo not given) | 16.9 | . | 4.4 | . | 9.2 | .
CCOc1ccc(NC(=O)c2ccc(NC(=O)c3cn4c5c(c(N6CCN(C)CC6)c(F)cc5c3=O)OCC4C)cc2)cc1 (stereo not given) | . | -2.6 | 98.2* | -26.1 | 97.5* | -1.6
CC(=NNC(=O)c1cc2ccccc2cc1O)c1ccco1 | 5.6 | . | -7.9 | . | 9.2 | .
NCCCCC1CNC(=S)N1CCc1cccc(F)c1 (stereo not given) | 22.0 | . | -9.9 | . | 1.3 | .
CC(=O)C(=NNc1ccccc1)Sc1cccc2cccnc12 | 14.0 | . | 8.2 | . | 7.3 | .
O=C(Nc1cccnc1)c1ccc(COc2ccccc2Br)o1 | 12.2 | i | 2.8 | -6.7 | 10.4 | 5.8
Cc1ccc(S(=O)(=O)N2C(c3cccc(Cl)c3)CC=C(C(=O)O)C2c2cccc(Cl)c2)cc1 (stereo not given) | 13.7 | . | 59.5 | -1.8 | 31.9 | .
CN(C)S(=O)(=O)c1cccc(NC(=S)Nc2cc(Cl)cc(Cl)c2)c1 | 9.3 | i | 99.9* | 1.4 | 99.7* | 0.7
COc1ccc(CN2C(CC(C)=O)c3ccc(C=CC(C)=O)cc3S2(=O)=O)cc1 (stereo not given) | 12.2 | . | 0.6 | . | 5.1 | .
Cc1nnc(NN=Cc2ccc(Br)cc2)n1N | 2.0 | . | -3.6 | . | -0.5 | .
Cn1c(COc2ccccc2)nnc1SCC(=O)NC1CCCC1 | -14.4 | i | 5.3 | 7.8 | 4.7 | 1.0
CC(=O)N1CCN(c2ccc(NC(=O)c3ccc([N+](=O)[O-])o3)cc2Cl)CC1 | . | i | 99.7* | 12.9 | 99.1* | 1.7
O=C(NN=Cc1cccc([N+](=O)[O-])c1O)C(O)(c1ccccc1)c1ccccc1 | -8.9 | . | -7.2 | . | 10.0 | .
C[C@H](O)C#Cc1cnc2c(c1)C(=O)N([C@H](C)CO)C[C@@H](C)[C@@H](CN(C)Cc1ccc(-c3ccccc3)cc1)O2 | . | -0.4 | . | -7.7 | . | .
Cc1ccc(S(=O)(=O)N(C)c2nc3ccccc3[nH]c2=S)cc1 | 4.2 | i | 6.4 | 2.0 | 4.5 | 0.3
COc1ccccc1NC(C)C(=O)NN=Cc1ccccc1OCc1cccc(Br)c1 (stereo not given) | 4.1 | . | -2.7 | . | 4.0 | .
O=C(CSc1ccc(F)cc1)N1CCC(c2nc3ccccc3s2)CC1 | . | 4.5 | 12.5 | 3.5 | -2.3 | 1.3
Cc1ccc(Sc2cc(C)nc(-c3ccccn3)n2)cc1 | . | -1.0 | . | -13.8 | . | 145.4*
Cc1cccc(C(=O)NC(=S)Nc2ccc(N3CCOCC3)cc2)c1 | -4.3 | -0.3 | 86.9* | 0.4 | 2.0 | 3.3
O=C(CNC(=O)c1ccco1)OC(C(=O)c1ccccc1)c1ccccc1 (stereo not given) | . | i | 3.7 | 6.2 | -0.9 | -0.8
CN(C1=C(N2CCOCC2)C(=O)c2ccccc2C1=O)c1ccccc1 | -3.0 | -0.2 | 12.8 | 1.3 | 17.4 | 0.6
COC(=O)C(O)(NC(=O)c1ccncc1)C(F)(F)F (stereo not given) | -7.0 | 0.0 | 76.4 | 9.2 | 84.3* | 1.4
COc1ccc(C=Nc2nc3ccccc3n2CCN2CCCCC2)cc1OC | 9.4 | . | 2.7 | . | 1.7 | .
O=C(Nc1cccc(O)c1)c1cccc(C(=O)Nc2cccc(O)c2)c1 | 47.4* | -0.4 | 4.3 | -4.8 | 0.5 | 0.0
CCOC(=O)C1C2COc3ccc(Br)cc3C2N2C(=O)N(c3ccc(Br)cc3)C(=O)[C@@]12C (stereo not given in full) | 5.3 | . | 18.6 | . | 5.2 | .
CC(C)COC(=O)c1ccc2c(c1O)C(=O)c1ccccc1C2=O | 5.5 | 1.0 | 92.9* | 17.7 | 92.1* | 2.6
